The results in this text go back to PubChem BioAssay (NCI).

Molecules are shown by their SMILES. This is part of a sample that, as a whole, favours compounds with a hit. Of some 79,000 tested, about 15% had one in any assay. Values without a mark were called inactive. The source made the active and inactive calls. Rule as the data show it: active = growth inhibition above about 70%; inactive = the rest. Where a SMILES comes first, the peptide text is derived from it. [ ]: non-standard residue; d: D form. The star is where a group is joined. ONb = O=[N+]([O-])c1ccc(CO*)cc1; AllylGly = C=CC[CH](N)C(=O)O; Boc = CC(C)(C)OC(=O)*

A short description of the first experiment: NCI Yeast Anticancer Drug Screen. Data for the mec2-1 strain (AID 157). The conditions noted are these: S. cerevisiae mec2-1 strain, at 50.0 µM, hits give high values. The gist of the method: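 Yeast mec2-1 mutant treated with compound. Readout: growth inhibition vs vehicle controls.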
Regarding `Cc1cccc2c(N=[N+]=[N-])cc(C(F)(F)F)nc12`, the growth inhibition was 6.7%.
As for `COC(C)C(NC(=O)C1CCCN1C)C1OC(SCCOC(=O)c2ccccc2O)C(O)C(O)C1O` (stereo not given), the growth inhibition is 6.3%.
With `CC1(C)N(/N=C/c2ccccc2)C(c2ccccc2)C(c2ccccc2)N1/N=C/c1ccccc1` (stereo not given), the growth inhibition is -6.45%.
Regarding `CC(C)CSC(SCC(C)C)C(O)C(O)C(O)CO` (stereo not given), the growth inhibition was 3%.
For `N#CC1=C(N)CCC(C#N)(c2ccccc2)C1` (stereo not given), the growth inhibition is 2%.
`O=C1C(=C(c2ccccc2)N2CCCCC2)C(=O)c2ccccc21`: the growth inhibition was -3.6%.
On the same count and under the same terms, the figure for `CCCCCCCCCCCCCCCCCCOc1c(Cl)c(Cl)c(Cl)c(Cl)c1Cl` is -1.55%; for `O=C1c2c(O)cccc2C(C(=O)CCCC(=O)C2c3cccc(O)c3C(=O)c3c(O)cccc32)c2cccc(O)c21` it is 13.2%.
For the compound `NNC(=O)C(=O)N/N=C(/CC1(O)C(=O)Nc2ccccc21)c1ccc(Cl)cc1Cl` (stereo not given), the growth inhibition was 4%.
Consider `O=C(O)c1cccc([N+](=O)[O-])c1Nc1cccc(C(F)(F)F)c1`, for which the growth inhibition was 32.5%.
Take `C[N+](C)(C)c1cc(Br)c(O)c(Br)c1`: the growth inhibition is 31.9%.
In the case of `COC(=O)c1cc(C(=O)OC)c(C(=O)OC)cc1C(=O)OC`, the growth inhibition is -1.25%.
For the compound `CCc1ccccc1NC(=O)C1=C(C)NC(C)=C(C(=O)Nc2ccccc2CC)C1c1cccc([N+](=O)[O-])c1`, the growth inhibition was 52%.
The same measure, in the same setting: the figure for `CCCCOC(=O)NC(=O)c1cn(CCCOC(=O)CCCCCCCCC(=O)OCCCn2cc(C(=O)NC(=O)OCCCC)c(=O)n(C)c2=O)c(=O)n(C)c1=O` is -10.9%; for `CCC(Nc1nncs1)Nc1nncs1` it is 22.6%; for `C=C(Cl)C(=O)O` it is -20.2%.
On the same count and under the same terms, the figure for `CC1CCCC(C)C1CO` (stereo not given) is -31.6%; for `CC(=O)OCc1cc(=O)n2c([nH]c3ccccc32)c1C#N` it is 10.6%.
As to `Cc1ccnc(NCc2ccccn2)c1`, the growth inhibition was 3.85%.
For the compound `Cc1ccc(S(=O)(=O)N=Nc2c(O)[nH]c3c(Cl)cc(Cl)cc23)cc1`, the growth inhibition was -18.8%.
Turning to `COc1ccc(/C=C/C2=CC(=O)CC(c3ccc(OC)c(OC)c3)C2)cc1OC` (stereo not given), the growth inhibition was 5.35%.
Regarding `O=Cc1ccc(-c2cccc([N+](=O)[O-])c2)s1`, the growth inhibition was 6.1%.
Turning to `COCC(N=CN1CCCc2ccccc2[C@@H]1CCCCl)C(C)(C)C` (stereo not given in full), the growth inhibition is 10.1%.
Still for that read-out and setting: the figure for `Cc1ccc2[nH]c(=O)cc(C)c2c1` is -0.45%; for `COc1ccc(-c2nnc(CCCCCCCCc3nnc(-c4ccc(OC)cc4)n3N)n2N)cc1` it is -23.9%.
Consider `CCCCC1CCC2CCCCC2C1` (stereo not given), for which the growth inhibition was -2.5%.
Consider `COc1cc(/C=C2\CCC(CN(C)C)C2=O)ccc1OC(=O)c1ccccc1` (stereo not given), for which the growth inhibition is 91.1% (active).
As for `CCOC(=O)/C(C#N)=C/Nc1[nH]c(=O)c(C#N)c(-c2ccc(Cl)cc2)c1SC`, the growth inhibition was 5.8%.
Turning to `CC(=O)C1=CN(Cc2ccccc2)C(O)CC1C(N)=O` (stereo not given), the growth inhibition was -12.6%.
Take `CCN(CC)CCNc1ccc(C)c2sc3ccc(N)cc3c(=O)c12`: the growth inhibition was 18.1%.
On to `CN(C)c1nc(=O)c2c(ccc3ccccc32)o1`, for which the growth inhibition is 24.3%.
Take `CCCCCC(Nc1nncs1)Nc1nncs1`: the growth inhibition was -20.5%.
Regarding `Cc1cc(=O)n(-c2ccc(-c3ccc(-n4c(C)c(C(=O)O)c(C)cc4=O)cc3)cc2)c(C)c1C(=O)O`, the growth inhibition is 6.35%.
Take `CC[N+](CC)(CC)CCCC[P+](CC)(CC)CC`: the growth inhibition is -9.15%.
With `COc1ccc(-n2c(N)c(C#N)c(C#N)c2-c2cccc([N+](=O)[O-])c2)cc1`, the growth inhibition is 9.75%.
For `Nc1ccc2cn[nH]c2c1`, the growth inhibition was -11.6%.
Regarding `C=CCC(NC(=O)OC(C)(C)C)C(=O)NC(CCC(=O)OCc1ccc([N+](=O)[O-])cc1)C(N)=O` (stereo not given) (Boc-[AllylGly]-Glu(ONb)-NH2; configuration not given here), the growth inhibition is -36.7%.
In the case of `CC1(n2[nH]c(=O)n(-c3ccccc3)c2=O)Cn2c(=O)n(-c3ccccc3)c(=O)n2-c2ccccc21` (stereo not given), the growth inhibition was -0.3%.
For the compound `COC1OC(=O)c2ccccc21` (stereo not given), the growth inhibition was -16.2%.
As for `CCN(CC)CCN(Cc1ccccc1)C(=S)NC(=O)c1ccccc1`, the growth inhibition is 2.15%.

A short description of a further experiment: NCI Yeast Anticancer Drug Screen. Data for the sgs1 mgt1 strain (AID 161).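 Also: 0% = growth of cultures given vehicle only.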 The conditions noted are these: S. cerevisiae sgs1 mgt1 strain, at 50.0 µM, hits give high values. In short, it runs like this:
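Inhibition of yeast growth, normalised to vehicle-treated controls, is reported for a strain bearing genetic alterations in DNA damage repair.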
As for `Cc1cccc2c(N=[N+]=[N-])cc(C(F)(F)F)nc12`, the growth inhibition was -0.6%.
On the same count and under the same terms, the figure for `COC(C)C(NC(=O)C1CCCN1C)C1OC(SCCOC(=O)c2ccccc2O)C(O)C(O)C1O` (stereo not given) is -13.6%; for `CC1(C)N(/N=C/c2ccccc2)C(c2ccccc2)C(c2ccccc2)N1/N=C/c1ccccc1` (stereo not given) it is 6.25%.
On to `CC(C)CSC(SCC(C)C)C(O)C(O)C(O)CO` (stereo not given), for which the growth inhibition is 5.4%.
As for `N#CC1=C(N)CCC(C#N)(c2ccccc2)C1` (stereo not given), the growth inhibition was 22.4%.
Still for that read-out and setting: the figure for `O=C1C(=C(c2ccccc2)N2CCCCC2)C(=O)c2ccccc21` is 15.1%; for `CCCCCCCCCCCCCCCCCCOc1c(Cl)c(Cl)c(Cl)c(Cl)c1Cl` it is -8.25%; for `O=C1c2c(O)cccc2C(C(=O)CCCC(=O)C2c3cccc(O)c3C(=O)c3c(O)cccc32)c2cccc(O)c21` it is 3.25%.
Same read-out and setting: the figure for `NNC(=O)C(=O)N/N=C(/CC1(O)C(=O)Nc2ccccc21)c1ccc(Cl)cc1Cl` (stereo not given) is -15.9%.
Same read-out and setting: the figure for `O=C(O)c1cccc([N+](=O)[O-])c1Nc1cccc(C(F)(F)F)c1` is 32.5%; for `C[N+](C)(C)c1cc(Br)c(O)c(Br)c1` it is 12%; for `COC(=O)c1cc(C(=O)OC)c(C(=O)OC)cc1C(=O)OC` it is 15.8%.
Turning to `CCc1ccccc1NC(=O)C1=C(C)NC(C)=C(C(=O)Nc2ccccc2CC)C1c1cccc([N+](=O)[O-])c1`, the growth inhibition is 24.2%.
For the compound `CCCCOC(=O)NC(=O)c1cn(CCCOC(=O)CCCCCCCCC(=O)OCCCn2cc(C(=O)NC(=O)OCCCC)c(=O)n(C)c2=O)c(=O)n(C)c1=O`, the growth inhibition is -10.7%.
Still for that read-out and setting: the figure for `CCC(Nc1nncs1)Nc1nncs1` is 2.2%; for `C=C(Cl)C(=O)O` it is 18.9%; for `CC1CCCC(C)C1CO` (stereo not given) it is 7.75%.
Turning to `CC(=O)OCc1cc(=O)n2c([nH]c3ccccc32)c1C#N`, the growth inhibition was -24.6%.
Regarding `Cc1ccnc(NCc2ccccn2)c1`, the growth inhibition is 17.4%.
Same read-out and setting: the figure for `Cc1ccc(S(=O)(=O)N=Nc2c(O)[nH]c3c(Cl)cc(Cl)cc23)cc1` is 4.65%; for `COc1ccc(/C=C/C2=CC(=O)CC(c3ccc(OC)c(OC)c3)C2)cc1OC` (stereo not given) it is 16.5%.
As for `O=Cc1ccc(-c2cccc([N+](=O)[O-])c2)s1`, the growth inhibition is -14.1%.
As for `COCC(N=CN1CCCc2ccccc2[C@@H]1CCCCl)C(C)(C)C` (stereo not given in full), the growth inhibition is 25.9%.
With `Cc1ccc2[nH]c(=O)cc(C)c2c1`, the growth inhibition was 13.8%.
As to `COc1ccc(-c2nnc(CCCCCCCCc3nnc(-c4ccc(OC)cc4)n3N)n2N)cc1`, the growth inhibition is -9.45%.
Regarding `CCCCC1CCC2CCCCC2C1` (stereo not given), the growth inhibition is -8.05%.
Turning to `COc1cc(/C=C2\CCC(CN(C)C)C2=O)ccc1OC(=O)c1ccccc1` (stereo not given), the growth inhibition was 86% (active).
In the case of `CCOC(=O)/C(C#N)=C/Nc1[nH]c(=O)c(C#N)c(-c2ccc(Cl)cc2)c1SC`, the growth inhibition is -9.35%.
For `CC(=O)C1=CN(Cc2ccccc2)C(O)CC1C(N)=O` (stereo not given), the growth inhibition is 4.7%.
Regarding `CCN(CC)CCNc1ccc(C)c2sc3ccc(N)cc3c(=O)c12`, the growth inhibition was 8.9%.
Regarding `CN(C)c1nc(=O)c2c(ccc3ccccc32)o1`, the growth inhibition was 7.6%.
`CCCCCC(Nc1nncs1)Nc1nncs1`: the growth inhibition was 14.9%.
Consider `Cc1cc(=O)n(-c2ccc(-c3ccc(-n4c(C)c(C(=O)O)c(C)cc4=O)cc3)cc2)c(C)c1C(=O)O`, for which the growth inhibition was 19.3%.
In the case of `CC[N+](CC)(CC)CCCC[P+](CC)(CC)CC`, the growth inhibition is 8.8%.
On to `COc1ccc(-n2c(N)c(C#N)c(C#N)c2-c2cccc([N+](=O)[O-])c2)cc1`, for which the growth inhibition was -62.8%.
As to `Nc1ccc2cn[nH]c2c1`, the growth inhibition was -6.95%.
Take `C=CCC(NC(=O)OC(C)(C)C)C(=O)NC(CCC(=O)OCc1ccc([N+](=O)[O-])cc1)C(N)=O` (stereo not given) (Boc-[AllylGly]-Glu(ONb)-NH2; configuration not given here): the growth inhibition is -20.1%.
On the same count and under the same terms, the figure for `CC1(n2[nH]c(=O)n(-c3ccccc3)c2=O)Cn2c(=O)n(-c3ccccc3)c(=O)n2-c2ccccc21` (stereo not given) is -1%; for `COC1OC(=O)c2ccccc21` (stereo not given) it is -2.1%.
With `CCN(CC)CCN(Cc1ccccc1)C(=S)NC(=O)c1ccccc1`, the growth inhibition is -5.25%.
